Experimental data from PubChem BioAssay AID1345085 (National Center for Advancing Translational Sciences (NCATS), 2018).
Records with an inconclusive call do not appear. Activity calls are given as the source filed them. The call rests on the fitted dose curve; in most records, active means well fitted cell-killing curve with a large enough effect; inconclusive means small, poorly fitted or top-dose-only effect, or effect the other way; inactive means no such curve, though single readings can be large or run the other way.

Test system: HeLa
Assay: Confirmatory qHTS for gynecologic anti-cancer compounds from libraries of approved drugs and bioactive compounds; further: nearly all actives have a fitted effect of over 55% in size
Conditions: gynecologic cancer cell panel viability, ATPlite luminescence, 48 h; series mostly up to 57.6 µM; activity change, negative = viability loss: at the top concentration
Procedure, shortened: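 Seeding 1,000 cells per well preceded overnight (16 h) attachment, after which 48 h drug treatment across 57.5 uM–0.977 nM (11 points) was applied. Remaining cellular ATP, detected by ATPlite luminescence, defined IC50.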
On the % scale 0 is the no-effect control and ±100 the full control effect; potency means the concentration at half of the fitted maximal effect.

Row | Structure (SMILES) | Potency | activity change, negative = viability loss
1 | Cc1nc(N)ncc1-c1nc(N2CCOCC2)c2sc(C(C)(C)O)cc2n1 | 1.72 µM (active) | 
2 | CN1CCCC(n2nc(Cc3ccc(Cl)cc3)c3ccccc3c2=O)CC1 (configuration not stated) |  | -18.5% (inactive)
3 | COc1cc(Nc2c(C#N)cnc3cc(OCCCN4CCN(C)CC4)c(OC)cc23)c(Cl)cc1Cl | 27.3 µM (active) | 
4 | CCS(=O)(=O)N1CCN(c2ccc(Nc3ncc(C(N)=O)c(NC4CC4)n3)cc2)CC1 | 4.85 µM (active) | 
5 | COc1cccc2cc(-c3nc(C4CCC(C(=O)O)CC4)n4ncnc(N)c34)[nH]c12 (configuration not stated) | 4.85 µM (active) | 
6 | Cc1cnc(Nc2ccc(OCCN3CCCC3)cc2)nc1Nc1cccc(S(=O)(=O)NC(C)(C)C)c1 | 3.85 µM (active) | 
7 | O=C1N(c2ccccc2)c2ccccc2C1(Cc1ccncc1)Cc1ccncc1 |  | 2.62% (inactive)
8 | Cc1cc(CN2CCN(c3c(Br)cnc4nc(-c5ccc(N6CCN(C)CC6)cc5)[nH]c34)CC2)no1 | 3.06 µM (active) | 
9 | Cc1cc(Nc2cc(N3CCN(C)CC3)nc(/C=C/c3ccccc3)n2)n[nH]1 | 1.72 µM (active) | 
10 | Cc1cc(Nc2nc(N[C@@H](C)c3ccc(F)cc3)c(C#N)cc2F)n[nH]1 | 1.09 µM (active) | 
11 | O=C(c1ccc(/C=C/c2n[nH]c3ccccc23)cc1)N1CCNCC1 | 3.43 µM (active) | 
12 | COc1cc(N2CCC(N3CCN(C)CC3)CC2)ccc1Nc1ncnc(Nc2ccccc2S(=O)(=O)C(C)C)n1 | 8.63 µM (active) | 
13 | Nc1cccc(-c2cc3c(Oc4cccc(O)c4)ncnc3[nH]2)c1 | 9.68 µM (active) | 
14 | Cc1cnc(Nc2ccc(CN3CCOCC3)cc2)nc1Nc1cccc(S(=O)(=O)NC(C)(C)C)c1 | 2.17 µM (active) | 
15 | COc1cc(N2CCC(N3CCN(C)CC3)CC2)ccc1Nc1ncc(Cl)c(Nc2ccccc2S(=O)(=O)C(C)C)n1 | 0.769 µM (active) | 
16 | COc1c(C)c2c(c(O)c1C/C=C(\C)CCC(=O)OCCN1CCOCC1)C(=O)OC2 | 2.43 µM (active) | 
17 | COc1cc2c(NC3CCN(C(C)C)CC3)nc(C3CCCCC3)nc2cc1OCCCN1CCCC1 | 15.3 µM (active) | 
18 | CCN(CC)CCNC(=O)c1c(C)[nH]c(/C=C2\C(=O)Nc3ccc(F)cc32)c1C | 12.6 µM (active) | 
19 | CN1CCN(Cc2ccc(NC(=O)Nc3ccc(Oc4cc(NC(=O)C5CC5)ncn4)cc3)cc2C(F)(F)F)CC1 | 0.306 µM (active) | 

Row | Structure (SMILES) | Potency | activity change, negative = viability loss
20 | Cc1ccc(C(=O)Nc2ccc(CN3CCN(C)CC3)c(C(F)(F)F)c2)cc1C#Cc1cnc2cccnn12 | 1.72 µM (active) | 
21 | CN(C)C/C=C/C(=O)Nc1cc2c(Nc3ccc(F)c(Cl)c3)ncnc2cc1OC1CCOC1 (configuration not stated) | 24.3 µM (active) | 
22 | Cn1cc(-c2ccc3ncc(Cc4ccc5ncccc5c4)n3n2)cn1 |  | 4.63% (inactive)
23 | c1nc2nc(Nc3ccc(N4CCOCC4)cc3)nc(NC3CCCCC3)c2[nH]1 | 1.88 µM (active) | 
24 | O=C1Cc2cc(CCN3CCN(c4nsc5ccccc45)CC3)c(Cl)cc2N1 |  | -11% (inactive)
25 | Fc1cc(-c2cccc3ncc(-c4cnn(C5CCNCC5)c4)nc23)cc(F)c1CN1CCOCC1 | 24.3 µM (active) | 
26 | O=C(O)c1ccc(Nc2ncc3c(n2)-c2ccc(Cl)cc2C(c2c(F)cccc2F)=NC3)cc1 | 7.69 µM (active) | 
27 | CCCc1nn(C)c2c(=O)[nH]c(-c3cc(S(=O)(=O)N4CCN(C)CC4)ccc3OCC)nc12 |  | 47.6% (inactive)
28 | COc1cc2c(Oc3ccc(-c4cnc(Nc5ccc(F)cc5)n(C)c4=O)cc3F)ccnc2cc1OCCCN1CCOCC1 | 21.7 µM (active) | 
29 | NCCOc1cc(C(=O)Nc2cc(OCCN)c3ccccc3n2)nc(C(=O)Nc2cc(OCCN)c3ccccc3n2)c1 | 19.3 µM (active) | 
30 | COC(=O)c1ccc2c(C(=Nc3ccc(N(C)C(=O)CN4CCN(C)CC4)cc3)c3ccccc3)c(O)[nH]c2c1 | 24.3 µM (active) | 
31 | CNC(=O)c1ccccc1Sc1ccc2c(/C=C/c3ccccn3)n[nH]c2c1 | 3.06 µM (active) | 
32 | CC1=C(/C=C/C(C)=C/C=C/C(C)=C/C(=O)Nc2ccc(O)cc2)C(C)(C)CCC1 | 24.3 µM (active) | 
33 | COc1cc2c(Nc3ccc(NC(=O)c4ccccc4)cc3)ncnc2cc1OCCCN1CCOCC1 | 21.7 µM (active) | 
34 | O=C(NOCC1CC1)c1ccc(F)c(F)c1Nc1ccc(I)cc1Cl | 9.68 µM (active) | 
35 | Cn1cnc([N+](=O)[O-])c1Sc1ncnc2nc[nH]c12 | 4.85 µM (active) | 
36 | Cc1ccc(C(=O)N(CCCN)C(c2oc3cc(Cl)ccc3c(=O)c2Cc2ccccc2)C(C)C)cc1 (configuration not stated) | 0.0137 µM (active) | 
37 | COc1cc(-c2nn(C3CCC(N4CCN(C(C)=O)CC4)CC3)c3ncnc(N)c23)ccc1NC(=O)c1cc2ccccc2n1C (configuration not stated) | 30.6 µM (active) | 
